# Source: PubChem (National Center for Advancing Translational Sciences (NCATS))
# Cruzain noTriton: blocks cruzain activity in detergent-free assay | P25779 | purified cruzain, Z-FR-AMC fluorescence, no detergent | Potency, µM, inactives show max response, negative = inhibition, most hits filed as inhibitors | 200,000 tested, 2.3% active;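 further: plate controls were enzyme without inhibitor for no effect and buffer without enzyme for full effect; nearly all actives have a fitted effect of over 40% in size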
# Target sequence (P25779 123-467 limits assumed): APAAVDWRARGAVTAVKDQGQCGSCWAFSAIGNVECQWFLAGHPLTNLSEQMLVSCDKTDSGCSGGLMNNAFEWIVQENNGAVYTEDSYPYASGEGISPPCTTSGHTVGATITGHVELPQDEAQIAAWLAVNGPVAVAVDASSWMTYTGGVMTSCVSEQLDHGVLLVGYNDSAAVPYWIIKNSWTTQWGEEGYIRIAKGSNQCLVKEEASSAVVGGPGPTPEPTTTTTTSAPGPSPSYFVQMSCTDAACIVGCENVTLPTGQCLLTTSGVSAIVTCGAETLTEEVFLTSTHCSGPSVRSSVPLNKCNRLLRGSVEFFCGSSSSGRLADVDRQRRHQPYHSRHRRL
#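 Detergent-free condition (0.00005% Triton X-100) in acetate buffer pH 5.5 with DTT. 1.5 nM enzyme and compound were pre-mixed 15 min, then 2 uM Z-FR-AMC substrate added; reaction progress from fluorescence change between first and third reads (60 s).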
# Cruzain Triton: cruzain (T. cruzi) inhibition with detergent; P25779; AID 1478; purified cruzain, Z-FR-AMC fluorescence, 0.01% Triton; Potency, µM, for the others: max response, negative = inhibition, most hits filed as inhibitors; 200,000 tested, 0.43% active;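 further: plate controls were neutral wells for no effect and buffer without enzyme for full effect; nearly all actives have a fitted effect of over 40% in size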
#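 Read-out: AMC fluorescence (360 nm excitation, 450 nm emission), four reads over 2 min, first-to-third difference used. Conditions: cruzain 1.5 nM, Z-FR-AMC 2 uM, pH 5.5 acetate, 5 mM DTT, 0.01% Triton X-100.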
# * = called active by the depositor; ? = inconclusive; ! = a repeat was not active. Sampled rows, rich in hits. Any-hit rate of the full collection: about 2.4%. The call rests on the fitted dose curve; in most records, active means well fitted curve in the direction sought with a large enough effect; inconclusive means small, poorly fitted or top-dose-only effect, or another doubt; inactive means no such curve, though single readings can be large; an effect the other way counts as inactive or inconclusive. Potency means the concentration at half of the fitted maximal effect.
SMILES,Cruzain noTriton,Cruzain Triton
COc1ccc(N2CCN(Cc3cc(=O)oc4cc(-c5ccccc5)c(O)cc34)CC2)cc1,?,0%
Cc1ccc(C)c(NC(=O)c2cc(S(=O)(=O)N3CCN(c4cccc(Cl)c4)CC3)ccc2F)c1,7.9µM*,1%
CCOc1ccc(NC(=O)c2sc3nc4n(c(=O)c3c2C)CCCC4)cc1,1%,-4%
O=C1OC(O)C(C(Cl)Cl)=C1Cl (stereo not drawn),-17%,-14%
Cc1ccccc1NC(=O)CSc1ccc(-c2ccco2)nn1,2%,-3%
Cc1cc(C)cc(-n2c(C)cc(/C=N/NC(=O)c3cccc([N+](=O)[O-])c3C)c2C)c1,?,-4%
Cc1ccc(CC(=O)N/N=C/c2ccc(OC(=O)c3ccc([N+](=O)[O-])cc3)cc2)cc1,?,-2%
CC1(C)CC2CC(C)(CN2C(=O)COC(=O)c2cc(Cl)cc(Cl)c2N)C1 (stereo not drawn),0%,-8%
Cc1ccc2[nH]c(-c3ccccc3)cc(=O)c2c1,-11%,1%
Cc1ccc2c(c1)c1c(c(=O)n(-c3cccc(Cl)c3)c(=O)n1C)n2C,7%,-1%
Nc1ccc(-c2nc3ccc(N)cc3o2)cc1,16µM*,20µM*
O=C(NCc1cccc(F)c1)c1ccccc1NC(=O)c1nsc2ccccc12,?,1%
Cc1ccc(S(=O)(=O)N2CCN(Cc3ccccc3Cl)CC2)cc1,2%,-2%
Cc1onc(-c2ccccc2Cl)c1C(=O)OCC(=O)c1ccc2c(c1)OCCO2,25µM*,-3%
CCc1c(C)sc2c1CCN(C(=O)Nc1ccccc1C(=O)OC)C2c1ccc(F)cc1 (stereo not drawn),?,0%
Cn1c(=O)n(C/C=C/c2ccccc2)c(=O)c2c1nc1n2CCN1c1ccccc1,7%,1%
NC(=O)c1ccc(NC(=O)COC(=O)c2cccc(Oc3ccccc3)c2)cc1,16µM*,1%
COc1ccc(C(=O)Nc2ccc(N3CCCC3)cc2)cc1,10µM*,?
C#CCSc1nc(-c2ccccc2)cc(-c2ccccc2)c1C#N,-28%,-6%
O=S1(=O)c2ccccc2N(Cc2ccccc2Cl)c2ccccc21,-4%,0%
O=C(COc1ccc2ccccc2c1Br)NC(=S)Nc1cccc(CO)c1,32µM*,-7%
O=C(N/N=C/c1ccncc1)c1cccc(NC(=O)c2ccc(Cl)cc2)c1,-13%,28µM*
CCCCn1c(=O)nc2n(-c3ccc(F)cc3)c3ccccc3cc-2c1=O,3%,-1%
CCC1CN(C(=O)C2CCN(S(=O)(=O)c3c(C)noc3/C=C/c3ccccc3F)CC2)c2cc(Cl)ccc2O1 (stereo not drawn),3.2µM*,-3%
CCSc1nc2c([nH]c3ccccc32)c(=O)n1C,13µM*,4%
SMILES,Cruzain noTriton,Cruzain Triton
COc1ccc(Cl)cc1NC(=O)Cn1cnc2c1c(=O)n(C)c(=O)n2C,1%,-2%
Cc1cccc(Nc2nnc(SCC(=O)Nc3cccc(S(=O)(=O)N4CCCCC4)c3)s2)c1,13µM*,-3%
CCC(=O)N1CCc2cc(S(=O)(=O)NCCC(=O)NC(C)c3ccccc3)ccc21 (stereo not drawn),1%,-2%
O=C(NCc1ccccc1Cl)C(=O)NCC(c1ccco1)S(=O)(=O)c1cccs1 (stereo not drawn),-3%,-8%
Cc1cc(C)n(-c2nc(C)nc(NCc3ccccc3)n2)n1,-4%,4%
O=C(NCCc1ccccc1)C(=O)NCC(c1cccnc1)N1CCN(c2ccc(F)cc2)CC1 (stereo not drawn),?,-8%
COc1ccc(-c2cc(C#N)nc(Oc3ccc(Cl)cc3)n2)cc1,25µM*,28µM*
O=C(CSc1nnc2c3ccccc3c3ccccc3c2n1)Nc1ccccc1,4µM*,-4%
Cc1cccc(C)c1OCC(=O)Nc1nc(-c2ccc(Br)cc2)ns1,11%,-3%
CC(C)CC(=O)Nc1cc([N+](=O)[O-])ccc1Cl,-8%,2%
COC(=O)C(Sc1nc(C)cc(C)c1C#N)c1ccccc1 (stereo not drawn),-4%,0%
Cc1cccc2cc(C#N)c(SCC(=O)NCc3cccs3)nc12,6.3µM*,-2%
O=C(NCCC1=CCCCC1)c1ccc2c(c1)ncn2-c1ccc(F)c(F)c1,5%,-6%
C=CCNC(=O)c1ccc(-c2nc(-c3ccc(Cl)c(Cl)c3)cs2)cc1,20µM*,3%
COc1ccc(-c2nn(-c3ccccc3)cc2/C=C/C(=O)OCC(=O)Nc2ccc(C#N)cc2)cc1,?,-13%
COc1ccc(Br)cc1C1CC(=O)N2CN(Cc3ccccc3)CSC2=C1C#N (stereo not drawn),32µM*,?
O=C(CCc1ccccc1)c1ccc2c(c1)OCCCO2,?,-2%
N#Cc1cc(-c2ccccc2)nnc1Sc1ccccc1,25µM*,0%
Cc1oc(-c2ccccc2F)nc1Cn1c(SCc2ccccc2F)nc2ccncc21,-6%,-15%
COc1ccc(C(CC(=O)NCc2ccccc2)N2Cc3ccccc3C2=O)cc1 (stereo not drawn),3%,-3%
O=C(NCc1ccc(-c2nc3ccccc3s2)cc1)c1ccc(Br)o1,?,1%
COc1ccc(CCNc2nc(SCc3ccc(F)cc3)nc3ccccc23)cc1OC,11%,5%
CC(=O)Nc1ccc(S(=O)(=O)NNC(=O)c2cc3c4ccccc4n(C)c3s2)cc1,-20%,22µM*
COc1cccc(C(=O)NCC(c2ccc(N(C)C)cc2)N2CCOCC2)c1OC (stereo not drawn),17%,6%
COc1ccccc1NC(=O)c1c(-c2ccc(C)cc2)nnc2ccccc12,-19%,-4%
SMILES,Cruzain noTriton,Cruzain Triton
CCOc1cc2c(C#N)c(N3CCCCC3)nc(N)c2c(N)n1,-11%,-9%
CCOc1ccc2c(c1)sc(N)[n+]2Cc1cc(C)cc2cccnc12,1%,-10%
Cc1ccc(-c2cc(C(=O)OCC(=O)Nc3cc(C)on3)c3ccccc3n2)c(C)c1,5%,-2%
CN(Cc1ccccc1)S(=O)(=O)c1ccc(OCC(=O)Nc2cccc([N+](=O)[O-])c2)cc1,-21%,-3%
Cc1cccc(OCCN2CSC(=S)N(C)C2)c1,-22%,-24%
CC(=O)N/N=C/c1cc([N+](=O)[O-])ccc1OCCOc1ccccc1,3%,2%
CC(C)c1ccc(/C=C/C(=O)Nc2nc3ccc([N+](=O)[O-])cc3s2)cc1,4µM*,4%
Cc1cc2nc(-c3ccc(OCc4ccccc4C)cc3)cc(C(F)(F)F)n2n1,-14%,-2%
CCOC(=O)C1=C(CSc2nc(CC)c(C)cc2C#N)OC(N)=C(C#N)C1c1ccccc1 (stereo not drawn),-18%,-6%
O=C(Nc1ccccc1)c1nc2ccccc2s1,-5%,-7%
CCCCCn1c(N)c(-c2nc3ccccc3o2)c2c([N+](=O)[O-])nn(CC)c(=O)c21,10µM*,-5%
